Laboratory results: PubChem BioAssay (NCATS)
Values joined by “and” are separate entries in the source; they are usually repeats but may differ in a detail not shown here. Identical values can stand only once. Results filed as inconclusive are left out. A structure can be active in one record and inactive in another. Active and inactive are the calls of the source. Unless noted, calls follow the shape of the dose curve; as a rule, active = well fitted inhibition curve with a large enough effect; inconclusive = small, poorly fitted or top-dose-only effect; inactive = no such curve, though single readings can be large or run the other way.

Assay: High-throughput drug toxicity screening in the BPDCN cell line Cal-1 (AID 1224825; call rule not given here)
Details: Cal-1 BPDCN cell viability, qHTS; at 45.8 µM (top of the series) unless noted
How it was run: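 CellTiter-Glo luminescence after 48 h compound exposure; percent activity scaled with DMSO as 100% and bortezomib (9.2 uM final) as 0%. Cal-1 cells seeded at 500/well in RPMI, 10% FBS, no phenol red.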

| SMILES | viability (% of control) [%] |
| --- | --- |
| Cc1ccc(Nc2nccc(N(C)c3ccc4c(C)n(C)nc4c3)n2)cc1S(N)(=O)=O | 62.5 |
| NCCCCNCCCN | 3.12 |
| CCCc1cc(=O)[nH]c(=S)[nH]1 | 14.9 |
| Cc1cccc(CN2CCN(C(c3ccccc3)c3ccc(Cl)cc3)CC2)c1 (stereo not given) | 94 |
| N[C@@H](Cc1cc(I)c(Oc2cc(I)c(O)c(I)c2)c(I)c1)C(=O)O | 123 |
| COC(=O)N[C@H](C(=O)N[C@@H](Cc1ccccc1)[C@@H](O)CN(Cc1ccc(-c2ccccn2)cc1)NC(=O)[C@@H](NC(=O)OC)C(C)(C)C)C(C)(C)C | 107 |
| Cc1ccc(S(=O)(=O)NC(=O)NN2CC3CCCC3C2)cc1 (stereo not given) | 35.2 |
| CN(c1nccc(=O)[nH]1)C1CCN(c2nc3ccccc3n2Cc2ccc(F)cc2)CC1 | 108 |
| Cc1cc2cc3c(C)cc(=O)oc3c(C)c2o1 | 8.43 |
| CN(C)CCCC1(c2ccc(F)cc2)OCc2cc(C#N)ccc21 (stereo not given) | 99.6 |
| COc1c2occc2cc2ccc(=O)oc12 | 93.5 |
| Nc1ncn([C@H]2C[C@H](O)[C@@H](CO)O2)c(=O)n1 | 47.1 |
| Cc1nc2n(c(=O)c1CCN1CCC(c3noc4cc(F)ccc34)CC1)CCCC2 | 103 |
| COC(=O)C1=C(C)NC(C)=C(C(=O)OC(C)C)C1c1cccc2nonc12 (stereo not given) | 105 |
| CCCCCCCCOc1ccccc1C(=O)Nc1ccc(C(=O)OCC[N+](C)(CC)CC)cc1 | 14.9 |
| CS(=O)(=O)OCCCCOS(C)(=O)=O | 62.5 |
| Nc1ccc(S(N)(=O)=O)cc1 | 112 |
| O=C1NC(=O)C(c2ccccc2[N+](=O)[O-])=C1Nc1ccc(O)c(Cl)c1 | 36.6 |
| COC(=O)C1=C(C)NC(C)=C(C(=O)OCCCN2CCC(c3ccccc3)(c3ccccc3)CC2)C1c1cccc([N+](=O)[O-])c1 (stereo not given) | 123 |
| OC(CN1CCN(c2cccc(Cl)c2)CC1)C(c1ccccc1)c1ccccc1 (stereo not given) | 88.8 |
| COc1cc2c(N3CCN(C(=O)Nc4ccc(OC(C)C)cc4)CC3)ncnc2cc1OCCCN1CCCCC1 | 11.3 |
| CC(=O)NC[C@H]1CN(c2ccc(N3CCOCC3)c(F)c2)C(=O)O1 | 105 |

Assay: qHTS assay for measurement of the activity of small molecule inhibitors on Zika virus induced Caspase-3 activity in human iPSC derived neural progenitor cells (hNPCs) (AID 1224857); also: nearly all actives have a fitted effect of over 65% in size; also: potency is read from the fitted curve at half-maximal effect; as to activity change, negative = inhibition: % of control where 0% means no effect
Details: hNPCs ZIKV-induced caspase-3/7, Caspase-Glo luminescence, 6 h; series mostly up to 45.7 µM; activity change, negative = inhibition: at the top concentration
How it was run: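 Zika virus (2 FFU/cell) infection of human iPSC-derived NPCs, 6 h, following 1 h compound preincubation. Read-out: Caspase-Glo 3/7 luminescence.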

| SMILES | Potency | activity change, negative = inhibition |
| --- | --- | --- |
| N=C(N)c1ccc2cc(OC(=O)c3ccc(N=C(N)N)cc3)ccc2c1 | inactive |  |
| CNC[C@H](O)c1ccc(O)c(O)c1 |  | -14.2% (inactive) |
| Nc1nc(OCc2ccccc2)c2[nH]cnc2n1 | inactive |  |
| O=C(NOCC1CC1)c1ccc(F)c(F)c1Nc1ccc(I)cc1Cl | inactive |  |
| CCC[C@@H]1C[C@@H](C(=O)N[C@@H]([C@H]2O[C@H](SC)[C@H](O)[C@@H](O)[C@H]2O)[C@@H](C)O)N(C)C1 |  | 3.94% (inactive) |
| CN(C)C(=O)COC(=O)Cc1ccc(OC(=O)c2ccc(N=C(N)N)cc2)cc1 | inactive |  |
| CC1(C)NC(=O)N(c2ccc([N+](=O)[O-])c(C(F)(F)F)c2)C1=O |  | -10% (inactive) |
| Cc1cc(C2CCCCC2)n(O)c(=O)c1 | inactive |  |
| CCCCN(CCCC)CCC(O)c1cc2c(Cl)cc(Cl)cc2c2cc(C(F)(F)F)ccc12 (stereo not given) | inactive |  |
| COc1ccc(C2(C#N)CCC(C(=O)O)CC2)cc1OC1CCCC1 (stereo not given) |  | 26.3% (inactive) |
| NC(=NCc1ccccc1)NC(=O)c1nc(Cl)c(N)nc1N | inactive |  |
| Cn1c(NCCN(CCO)CCCc2ccc([N+](=O)[O-])cc2)cc(=O)n(C)c1=O | inactive |  |
| CC(=O)N1CCN(c2ccc(OC[C@H]3CO[C@](Cn4ccnc4)(c4ccc(Cl)cc4Cl)O3)cc2)CC1 | inactive |  |
| COc1cc2nc(N3CCN(C(=O)C4CCCO4)CC3)nc(N)c2cc1OC (stereo not given) | inactive and 13.2 µM (active) |  |
| O=c1c(O)c(-c2ccc(O)cc2O)oc2cc(O)cc(O)c12 | inactive |  |
| O=C(CCc1ccc(O)cc1)c1c(O)cc(O)cc1O | inactive |  |
| CC(=O)O[C@H]1C(=O)[C@@]2(C)C([C@H](OC(=O)c3ccccc3)[C@]3(O)C[C@H](OC(=O)[C@H](O)[C@@H](NC(=O)c4ccccc4)c4ccccc4)C(C)=C1C3(C)C)[C@]1(OC(C)=O)CO[C@@H]1C[C@@H]2O (stereo not given in full) |  | -4.61% (inactive) |
| Cc1ccc(Nc2nccc(N(C)c3ccc4c(C)n(C)nc4c3)n2)cc1S(N)(=O)=O | inactive |  |
| NCCCCNCCCN | inactive |  |
| CCCc1cc(=O)[nH]c(=S)[nH]1 | inactive |  |
| Cc1cccc(CN2CCN(C(c3ccccc3)c3ccc(Cl)cc3)CC2)c1 (stereo not given) | inactive |  |
| N[C@@H](Cc1cc(I)c(Oc2cc(I)c(O)c(I)c2)c(I)c1)C(=O)O | inactive |  |
| COC(=O)N[C@H](C(=O)N[C@@H](Cc1ccccc1)[C@@H](O)CN(Cc1ccc(-c2ccccn2)cc1)NC(=O)[C@@H](NC(=O)OC)C(C)(C)C)C(C)(C)C | inactive |  |
